Sampled rows, rich in hits. Any-hit rate of the full collection: about 6.2%.
HT1080 IDH1KD tx: kills HT-1080 cells with IDH1 knockdown. HT-1080 IDH1 knockdown viability, ATP luminescence, 48 h. actives 2% (n = 360,000). AID 686971. Potency, µM (doses to about 46.1 µM), for inactives: at the highest dose activity, negative = toxicity, most hits filed as cytotoxic;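 further: 0% = DMSO wells and -100% = cell-free medium wells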
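HT-1080-IDH1KD cells (IDH1 knocked down), 750/well in RPMI with 5% FBS, treated with compound 48 h at 37 degrees C. Viability by CellTiter-Glo luminescence, normalised to DMSO and no-cell wells; concentration-response curves classed.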
KB-3-1 tox: kills parental KB-3-1 adenocarcinoma cells. AID 1347075. Potency, µM (top dose mostly 46.1 µM), usual class: cytotoxic. KB-3-1 viability, CellTiter-Glo ATP luminescence, 72 h. actives 1.4% (n = 400,000); further: on the % scale 0 is the no-effect control and ±100 the full control effect; nearly all actives have a fitted effect of over 60% in size
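Parental KB-3-1 adenocarcinoma cells in phenol-red-free DMEM with 10% FBS were pin-treated with compounds at several concentrations, incubated 72 h at 37 °C, and viability read by CellTiter-Glo luminescence; concentration-effect curves were fitted after normalization.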
HT1080NT lethal: kills 2HG-producing HT-1080-NT fibrosarcoma cells | HT-1080-NT fibrosarcoma viability, CellTiter-Glo ATP luminescence, 48 h | Potency, µM (highest dose often 46.1 µM), without a hit: at the highest dose activity, negative = less viability, usual class: cytotoxic | actives 1.6% (n = 360,000);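 further: NT is the 2HG producing partner of a matched IDH1 knockdown line; 0% = DMSO-treated cells and -100% = media-only wells without cells; nearly all actives have a fitted effect of over 55% in size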
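HT-1080-NT fibrosarcoma cells (2HG-overproducing), 750 cells/well in RPMI with 5% FBS, dosed after 2 h and incubated 48 h at 37C. CellTiter-Glo luminescence normalized to DMSO and no-cell wells; concentration-response curves fitted and classed.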
ATXN2 expr inh: inhibitors of ATXN2 expression; HEK-293 ATXN2-luciferase reporter, luminescence, 24 h; AID 1745845; Potency, µM (titrated, usually from 57 µM), for inactives: top-dose activity change, negative = inhibition, most hits filed as inhibitors; actives 0.72% (n = 360,000); further: on the % scale 0 is the no-effect control and ±100 the full control effect; nearly all actives have a fitted effect of over 55% in size
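ATXN2-luciferase reporter cells (luciferase flanked by upstream and downstream ATXN2 gene portions) were treated 24 h at 37 °C with compounds at up to 57 uM. SteadyGlo luminescence gave expression; GF-AFC fluorescence gave viability.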
KB-V1 cytotox: kills drug-selected multidrug resistant KB-V1 cells; Potency, µM (top dose mostly 46.1 µM), most hits filed as cytotoxic; KB-V1 MDR cells viability, CellTiter-Glo, 72 h; actives 3.4% (n = 400,000); further: on the % scale 0 is the no-effect control and ±100 the full control effect; nearly all actives have a fitted effect of over 60% in size
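Compound-treated KB-V1 multidrug-resistant cells, 72 h, 37 degrees C; viability by CellTiter-Glo. Fitted qHTS curves give the values.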
ATXN viability: viability counter-screen for ATXN expression inhibitors; S2 cells (HEK-293 line with an ATXN2-luciferase reporter) viability, CellTiter-Fluor protease fluorescence, 24 h; Potency, µM (titrated, usually from 56.7 µM), usual class: cytotoxic; actives 0.49% (n = 400,000); further: nearly all actives have a fitted effect of over 40% in size
* hit, by the source's call; [ ] = remark or other dose. The call rests on the fitted dose curve; in most records, active means well fitted curve in the direction sought with a large enough effect; inconclusive means small, poorly fitted or top-dose-only effect, or another doubt; inactive means no such curve, though single readings can be large; an effect the other way counts as inactive or inconclusive. Potency means the concentration at half of the fitted maximal effect.

COc1ccc(CCCC(=O)N/N=C/c2cccc(OC)c2O)cc1C was read as HT1080 IDH1KD tx inconclusive, KB-3-1 tox inconclusive, HT1080NT lethal inconclusive, ATXN2 expr inh 12.6µM*, KB-V1 cytotox inconclusive and ATXN viability inactive.
CCCCCn1cc2c(c1-c1ccc(Br)cc1)c(=O)n(C)c(=O)n2C was read as KB-3-1 tox inactive, ATXN2 expr inh 1.2%, KB-V1 cytotox inactive and ATXN viability inactive.
Cc1ccccc1C(=O)N1CCN(c2ccc(NC(=S)NC(=O)c3ccco3)cc2)CC1 was read as HT1080 IDH1KD tx inconclusive, KB-3-1 tox inconclusive, HT1080NT lethal inconclusive, KB-V1 cytotox inactive and ATXN viability 14.1µM*.
CCOc1ccc(C(c2c(O)cc(C)n(Cc3ccco3)c2=O)N2CCN(c3ccccc3)CC2)cc1 (stereo not given) was read as KB-3-1 tox inactive and KB-V1 cytotox inactive.
Screening CC(C)Cn1c(-c2csc3ccccc23)n[nH]c1=S returned HT1080 IDH1KD tx 1.1%, KB-3-1 tox inactive, HT1080NT lethal -3.7%, ATXN2 expr inh -4.7%, KB-V1 cytotox 16.4µM* and ATXN viability inactive.
`COc1ccc(C(=O)NCCS(=O)(=O)NCc2ccc3c(c2)OCO3)cc1` gave HT1080 IDH1KD tx 8.1%, KB-3-1 tox inactive, HT1080NT lethal 3.3%, ATXN2 expr inh 4.2%, KB-V1 cytotox inactive and ATXN viability inconclusive.
`Cc1nc2c(C(=O)NCc3ccccc3Cl)cnn2c(C)c1Cc1c(F)cccc1Cl` gave KB-3-1 tox inactive and KB-V1 cytotox inactive.
Screening COc1ccc2nc(C)cc(Nc3ccc(C)cc3)c2c1 returned HT1080 IDH1KD tx inconclusive, KB-3-1 tox inactive, HT1080NT lethal inconclusive, ATXN2 expr inh -2.0%, KB-V1 cytotox inactive and ATXN viability inactive.
For Cc1ccc(-c2nc(SCC(=O)Nc3cc(S(=O)(=O)N4CCCCC4)ccc3Cl)n[nH]2)cc1 the results were HT1080 IDH1KD tx -15.3%, KB-3-1 tox inconclusive, HT1080NT lethal -20.3%, ATXN2 expr inh -20.4%, KB-V1 cytotox 16.4µM* and ATXN viability inconclusive.
COc1ccc(C)cc1N(C)C(=O)c1c2c(nc3ccccc13)C(=O)N(C1CCCCC1)C2 was read as KB-3-1 tox inactive and KB-V1 cytotox inactive.
`Cc1ccc(S(=O)(=O)N(CC(=O)NCCc2ccc(Cl)cc2)c2ccccc2C)cc1` gave KB-3-1 tox inactive, ATXN2 expr inh inconclusive, KB-V1 cytotox inactive and ATXN viability inconclusive.
CCN1C(=O)/C(=C2/C(=O)N3c4c(cc(OC(C)=O)cc42)C(C)=CC3(C)C)SC1=S was read as HT1080 IDH1KD tx -0.9%, KB-3-1 tox inactive, HT1080NT lethal inconclusive, ATXN2 expr inh -9.3%, KB-V1 cytotox inactive and ATXN viability inactive.
Screening CCOC(=O)N1CCN(c2ccc(C(C)=O)cc2F)CC1C (stereo not given) returned HT1080 IDH1KD tx 4.5%, KB-3-1 tox inactive, HT1080NT lethal 18.4%, KB-V1 cytotox inactive and ATXN viability inactive.
COc1ccccc1C(=O)NC(CCSC)C(=O)NCC(c1ccco1)N(C)C (stereo not given) was read as HT1080 IDH1KD tx -1.3%, KB-3-1 tox inactive, HT1080NT lethal -0.7%, ATXN2 expr inh -3.1%, KB-V1 cytotox 18.4µM* and ATXN viability inactive.
COc1ccccc1N1CCN(c2nc3c(C)cccn3c(=O)c2C=O)CC1 was read as HT1080 IDH1KD tx inconclusive, KB-3-1 tox inactive, HT1080NT lethal -15.4%, ATXN2 expr inh -12.9%, KB-V1 cytotox 23.1µM* and ATXN viability inactive.
For CSC1=NSC2=NC(=O)/C(=C\c3cccs3)C(=N)N12 the results were HT1080 IDH1KD tx -24.4%, KB-3-1 tox inconclusive, HT1080NT lethal -20.7%, ATXN2 expr inh 30.9%, KB-V1 cytotox 4.61µM* and ATXN viability inactive.

Screens deposited in PubChem BioAssay by National Center for Advancing Translational Sciences (NCATS).
